Test results published in the supplement of paper PMC11732987, “Enantioselective OTUD7B fragment discovery through chemoproteomics screening and high-throughput optimisation” (Communications Chemistry, 2025).

Compound: COc1cccc(CN(C)C(=O)CCl)c1
Test: log2 ratio of Biotin-Ahx-Ub-VS probe labelling (compound/DMSO); higher = less target engagement, active = hit call of the paper (q ≤ 0.05, log2 ratio ≤ -1)
Conditions: compound concentration: 50uM; treatment time: 3 h
Method: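 Round 2 competitive ABPP in HEK293T lysate. Compounds were tested at 50 and 200 µM for 3 h, followed by Biotin-Ahx-Ub-VS enrichment and diaPASEF LC-MS/MS. Values are the average log2 ratio (compound/DMSO) from an unpaired t-test (n=3 treated, n=26 DMSO).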

UniProt P51784, sequence (P51784 whole entry): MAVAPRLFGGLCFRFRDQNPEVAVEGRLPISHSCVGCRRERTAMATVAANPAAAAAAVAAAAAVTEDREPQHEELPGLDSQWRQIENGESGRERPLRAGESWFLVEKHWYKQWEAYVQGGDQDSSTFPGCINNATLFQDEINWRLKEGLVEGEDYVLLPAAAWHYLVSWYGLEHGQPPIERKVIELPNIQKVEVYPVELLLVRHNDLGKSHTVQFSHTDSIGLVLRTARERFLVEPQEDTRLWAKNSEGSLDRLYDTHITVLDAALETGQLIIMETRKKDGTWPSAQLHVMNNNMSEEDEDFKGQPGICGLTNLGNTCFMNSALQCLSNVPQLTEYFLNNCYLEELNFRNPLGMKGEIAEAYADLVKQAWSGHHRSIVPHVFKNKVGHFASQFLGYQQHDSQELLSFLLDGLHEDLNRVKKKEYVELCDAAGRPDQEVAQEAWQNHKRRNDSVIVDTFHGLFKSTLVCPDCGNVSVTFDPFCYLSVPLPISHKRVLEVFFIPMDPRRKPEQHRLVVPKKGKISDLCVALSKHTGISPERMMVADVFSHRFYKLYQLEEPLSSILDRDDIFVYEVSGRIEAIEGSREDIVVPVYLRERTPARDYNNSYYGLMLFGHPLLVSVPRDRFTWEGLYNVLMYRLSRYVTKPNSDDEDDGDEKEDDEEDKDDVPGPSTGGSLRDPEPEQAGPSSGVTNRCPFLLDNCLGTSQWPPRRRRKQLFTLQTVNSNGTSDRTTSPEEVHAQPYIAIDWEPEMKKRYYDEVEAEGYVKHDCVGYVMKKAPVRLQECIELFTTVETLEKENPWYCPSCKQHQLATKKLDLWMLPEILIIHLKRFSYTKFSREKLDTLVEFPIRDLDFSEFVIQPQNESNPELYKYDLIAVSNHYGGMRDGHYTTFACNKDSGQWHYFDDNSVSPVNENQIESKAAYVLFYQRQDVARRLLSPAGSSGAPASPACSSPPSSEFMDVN
UniProt Q93009, sequence (Q93009 whole entry, looked up): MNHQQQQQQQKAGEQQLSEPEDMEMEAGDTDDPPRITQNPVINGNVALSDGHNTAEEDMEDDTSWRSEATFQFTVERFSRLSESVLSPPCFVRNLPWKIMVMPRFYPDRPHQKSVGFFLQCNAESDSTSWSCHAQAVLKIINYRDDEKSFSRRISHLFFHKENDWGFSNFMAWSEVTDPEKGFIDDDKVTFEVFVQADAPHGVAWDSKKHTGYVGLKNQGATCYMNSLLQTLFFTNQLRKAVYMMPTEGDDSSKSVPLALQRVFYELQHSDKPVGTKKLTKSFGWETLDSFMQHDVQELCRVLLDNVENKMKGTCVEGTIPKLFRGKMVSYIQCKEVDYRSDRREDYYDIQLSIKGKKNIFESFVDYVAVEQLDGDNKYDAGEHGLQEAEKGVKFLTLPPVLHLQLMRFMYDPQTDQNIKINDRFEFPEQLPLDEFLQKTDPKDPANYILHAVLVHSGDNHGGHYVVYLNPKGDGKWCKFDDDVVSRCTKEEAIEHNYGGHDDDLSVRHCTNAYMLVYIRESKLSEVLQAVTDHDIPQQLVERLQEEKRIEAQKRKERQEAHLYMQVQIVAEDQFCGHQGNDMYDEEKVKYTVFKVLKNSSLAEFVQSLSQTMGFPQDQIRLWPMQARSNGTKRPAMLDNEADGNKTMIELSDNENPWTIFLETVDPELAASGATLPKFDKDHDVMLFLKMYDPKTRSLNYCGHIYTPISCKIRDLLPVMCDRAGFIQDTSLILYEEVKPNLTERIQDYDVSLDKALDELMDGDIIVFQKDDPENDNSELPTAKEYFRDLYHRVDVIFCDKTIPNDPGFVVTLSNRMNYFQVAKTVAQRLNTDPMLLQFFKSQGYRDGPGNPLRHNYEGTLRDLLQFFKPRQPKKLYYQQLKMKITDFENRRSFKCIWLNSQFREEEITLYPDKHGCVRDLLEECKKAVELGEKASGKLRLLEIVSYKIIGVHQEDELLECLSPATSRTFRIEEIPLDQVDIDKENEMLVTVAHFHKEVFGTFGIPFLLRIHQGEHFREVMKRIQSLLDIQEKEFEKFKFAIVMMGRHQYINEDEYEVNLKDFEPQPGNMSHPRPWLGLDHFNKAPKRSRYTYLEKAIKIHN
UniProt Q9Y5T5, sequence (Q9Y5T5 whole entry, looked up): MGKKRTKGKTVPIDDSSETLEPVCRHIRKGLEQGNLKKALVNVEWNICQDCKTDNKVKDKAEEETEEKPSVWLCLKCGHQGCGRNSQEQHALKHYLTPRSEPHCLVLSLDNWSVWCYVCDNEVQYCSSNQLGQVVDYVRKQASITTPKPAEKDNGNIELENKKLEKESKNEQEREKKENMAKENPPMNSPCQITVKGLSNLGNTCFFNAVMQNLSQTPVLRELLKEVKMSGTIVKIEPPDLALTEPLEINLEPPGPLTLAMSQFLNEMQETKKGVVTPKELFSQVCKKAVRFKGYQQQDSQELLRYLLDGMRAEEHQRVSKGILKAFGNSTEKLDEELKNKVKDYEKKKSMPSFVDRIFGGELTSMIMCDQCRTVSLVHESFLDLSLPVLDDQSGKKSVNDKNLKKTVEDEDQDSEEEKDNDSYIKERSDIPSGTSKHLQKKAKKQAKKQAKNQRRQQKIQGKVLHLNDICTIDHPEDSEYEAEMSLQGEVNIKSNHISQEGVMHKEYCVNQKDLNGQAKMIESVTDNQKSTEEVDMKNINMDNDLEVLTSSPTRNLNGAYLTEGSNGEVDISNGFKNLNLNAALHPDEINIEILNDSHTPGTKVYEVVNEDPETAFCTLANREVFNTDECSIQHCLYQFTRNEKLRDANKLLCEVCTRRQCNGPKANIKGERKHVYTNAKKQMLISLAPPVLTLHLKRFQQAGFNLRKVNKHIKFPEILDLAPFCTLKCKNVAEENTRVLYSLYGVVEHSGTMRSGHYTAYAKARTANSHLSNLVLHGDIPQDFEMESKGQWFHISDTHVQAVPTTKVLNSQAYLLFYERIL
UniProt Q13107, sequence (Q13107 whole entry): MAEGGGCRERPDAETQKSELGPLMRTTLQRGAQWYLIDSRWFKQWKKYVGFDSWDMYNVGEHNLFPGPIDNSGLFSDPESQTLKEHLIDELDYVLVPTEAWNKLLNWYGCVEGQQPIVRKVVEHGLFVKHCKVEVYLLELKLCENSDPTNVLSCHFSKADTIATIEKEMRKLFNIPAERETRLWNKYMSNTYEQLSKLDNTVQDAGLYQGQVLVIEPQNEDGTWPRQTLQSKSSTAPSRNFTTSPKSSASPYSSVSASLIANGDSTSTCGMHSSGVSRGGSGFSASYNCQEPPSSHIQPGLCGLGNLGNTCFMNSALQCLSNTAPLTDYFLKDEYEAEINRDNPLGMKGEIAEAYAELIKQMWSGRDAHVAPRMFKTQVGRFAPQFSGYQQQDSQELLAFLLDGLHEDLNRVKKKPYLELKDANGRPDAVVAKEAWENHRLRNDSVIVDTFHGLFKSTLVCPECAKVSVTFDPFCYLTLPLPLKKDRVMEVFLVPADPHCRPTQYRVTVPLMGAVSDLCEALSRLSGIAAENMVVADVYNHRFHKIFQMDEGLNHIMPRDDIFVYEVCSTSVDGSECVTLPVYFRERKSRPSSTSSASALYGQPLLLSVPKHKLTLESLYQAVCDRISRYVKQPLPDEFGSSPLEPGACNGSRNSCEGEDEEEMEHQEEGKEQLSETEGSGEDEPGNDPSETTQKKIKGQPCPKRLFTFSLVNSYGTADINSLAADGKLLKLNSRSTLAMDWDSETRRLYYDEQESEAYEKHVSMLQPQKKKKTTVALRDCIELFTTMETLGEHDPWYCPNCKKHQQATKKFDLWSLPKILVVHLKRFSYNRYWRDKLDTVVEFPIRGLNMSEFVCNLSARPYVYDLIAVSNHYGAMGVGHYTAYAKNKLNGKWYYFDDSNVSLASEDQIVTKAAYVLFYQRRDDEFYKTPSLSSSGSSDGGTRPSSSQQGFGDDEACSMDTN
UniProt P62068, sequence (P62068 whole entry): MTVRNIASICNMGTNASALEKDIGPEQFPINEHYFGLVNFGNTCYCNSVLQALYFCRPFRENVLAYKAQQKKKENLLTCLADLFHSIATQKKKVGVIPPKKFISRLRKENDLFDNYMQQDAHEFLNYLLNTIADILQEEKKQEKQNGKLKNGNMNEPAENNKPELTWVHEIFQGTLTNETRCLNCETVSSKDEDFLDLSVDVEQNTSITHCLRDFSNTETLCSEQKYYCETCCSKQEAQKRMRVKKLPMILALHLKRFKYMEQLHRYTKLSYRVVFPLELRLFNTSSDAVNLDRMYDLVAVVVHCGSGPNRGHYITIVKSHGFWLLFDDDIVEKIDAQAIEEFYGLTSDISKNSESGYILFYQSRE
UniProt P54578, sequence (P54578 whole entry): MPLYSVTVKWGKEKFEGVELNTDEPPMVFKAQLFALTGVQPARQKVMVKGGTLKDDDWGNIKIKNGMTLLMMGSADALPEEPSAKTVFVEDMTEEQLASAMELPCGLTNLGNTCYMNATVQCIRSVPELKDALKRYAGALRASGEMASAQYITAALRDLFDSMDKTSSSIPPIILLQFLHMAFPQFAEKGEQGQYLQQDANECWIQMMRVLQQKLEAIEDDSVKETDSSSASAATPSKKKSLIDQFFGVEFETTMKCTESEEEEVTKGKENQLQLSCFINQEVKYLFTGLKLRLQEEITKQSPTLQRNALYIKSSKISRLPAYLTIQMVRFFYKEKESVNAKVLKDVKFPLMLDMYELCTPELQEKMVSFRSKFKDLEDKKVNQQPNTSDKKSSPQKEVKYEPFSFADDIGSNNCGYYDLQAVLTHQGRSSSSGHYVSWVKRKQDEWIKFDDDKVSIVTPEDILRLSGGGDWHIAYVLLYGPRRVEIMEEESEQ
UniProt P09936, sequence (P09936 whole entry, looked up): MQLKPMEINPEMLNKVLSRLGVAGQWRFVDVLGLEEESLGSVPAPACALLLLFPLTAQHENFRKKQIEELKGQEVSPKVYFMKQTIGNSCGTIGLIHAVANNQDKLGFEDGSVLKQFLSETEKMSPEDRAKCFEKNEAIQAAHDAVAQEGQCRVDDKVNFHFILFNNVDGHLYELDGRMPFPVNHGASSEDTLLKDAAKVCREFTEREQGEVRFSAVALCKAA

log2 ratio of Biotin-Ahx-Ub-VS probe labelling, active:
USP25 (UniProt Q9UHP3) -1.88
BAP1 (UniProt Q92560) -1.22
USP4 (UniProt Q13107) -1.18

log2 ratio of Biotin-Ahx-Ub-VS probe labelling, inactive:
ALG13 (UniProt Q9NP73) 0.312
OTUD4 (UniProt Q01804) -0.113
USP14 (UniProt P54578) -0.0931
OTUB1 (UniProt Q96FW1) -0.0418
USP42 (UniProt Q9H9J4) 0.0563
USP36 (UniProt Q9P275) -0.0259
OTUD7B (UniProt Q6GQQ9) -0.372
USP39 (UniProt Q53GS9) -0.0648
VCPIP1 (UniProt Q96JH7) -0.139
USP16 (UniProt Q9Y5T5) 0.0263
UniProt P51784 0.0601
USP12 (UniProt O75317) -0.38
PRPF8 (UniProt Q6P2Q9) 0.0579
USP46 (UniProt P62068) -0.277
USP48 (UniProt Q86UV5) -0.144
USP7 (UniProt Q93009) -0.4
UCHL1 (UniProt P09936) -0.0521

Same assay, conditions: compound concentration: 200uM; treatment time: 3 h

log2 ratio of Biotin-Ahx-Ub-VS probe labelling, inactive:
ALG13 (UniProt Q9NP73) 0.0712
USP25 (UniProt Q9UHP3) -0.899
OTUD4 (UniProt Q01804) -0.21
USP14 (UniProt P54578) -0.202
OTUB1 (UniProt Q96FW1) 0.0222
USP42 (UniProt Q9H9J4) 0.184
USP36 (UniProt Q9P275) 0.018
OTUD7B (UniProt Q6GQQ9) -0.803
USP4 (UniProt Q13107) -0.498
USP39 (UniProt Q53GS9) -0.162
VCPIP1 (UniProt Q96JH7) -0.277
USP16 (UniProt Q9Y5T5) -0.213
UniProt P51784 -0.0791
USP12 (UniProt O75317) 0.0984
PRPF8 (UniProt Q6P2Q9) 0.0324
USP46 (UniProt P62068) -0.261
USP48 (UniProt Q86UV5) -0.273
UCHL1 (UniProt P09936) 0.0224

log2 ratio of Biotin-Ahx-Ub-VS probe labelling, active:
BAP1 (UniProt Q92560) -3.29
USP7 (UniProt Q93009) -1.53
